From PubChem BioAssay (NCI)
Compounds without any hit were thinned out: in the full panel of roughly 83,000, 20% have a hit.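 Interpretation: 100, growth as untreated; towards 0, rising growth inhibition; 0, no net growth; 0 to -100, cell death. Compounds scoring below 10 were considered active.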 Calls of active or inactive are those of the source.

Legend:
Assay in all cases: NCI-60 one-dose screen, 48 h (100 = growth as untreated, 0 = no growth, -100 = all killed)
Conditions in all cases: 10 µM unless noted
DU-145 prostate = tested on: DU-145 prostate
K-562 leukemia = tested on: K-562 leukemia
MALME-3M melanoma = tested on: MALME-3M melanoma
MDA-MB-231 breast = tested on: MDA-MB-231 breast
RXF 393 renal = tested on: RXF 393 renal
SF-268 CNS = tested on: SF-268 CNS
SF-295 CNS = tested on: SF-295 CNS
SF-539 CNS = tested on: SF-539 CNS
UACC-257 melanoma = tested on: UACC-257 melanoma
M14 melanoma = tested on: M14 melanoma

Measured: growth

CCNC(=O)Oc1ccc(/C(=C(\C)c2ccccc2)c2ccc(OCCN(CC)CC)cc2)cc1
inactive: DU-145 prostate 95.4% | K-562 leukemia 18.9% | MALME-3M melanoma 81.1% | MDA-MB-231 breast 87.2% | RXF 393 renal 70.6% | SF-268 CNS 80.1% | SF-295 CNS 43.5% | SF-539 CNS 60.9% | M14 melanoma 39.7%
active: UACC-257 melanoma -0.741%

COc1ccc(C(=O)c2cc(C)c(OC)c(C)c2)c(OC)c1N(C(=O)CCl)C(=O)CCl
active: DU-145 prostate 0.0631% | K-562 leukemia 9.77% | MDA-MB-231 breast -1.61% | SF-295 CNS 5.4% | SF-539 CNS -21.1% | M14 melanoma -20.7%
inactive: MALME-3M melanoma 49.8% | RXF 393 renal 23.7% | SF-268 CNS 24.6% | UACC-257 melanoma 46.2%

COc1cc2c(c(O)c1Cl)C(=O)c1c(O)cc(C[C@H](C)O)cc1[C@H]2[C@H]1c2cc(C[C@H](C)O)cc(O)c2C(=O)c2c1cc(OC)c(Cl)c2O
inactive: DU-145 prostate 23.8% | K-562 leukemia 11.7% | RXF 393 renal 10.4% | SF-268 CNS 21.4% | M14 melanoma 19%
active: MALME-3M melanoma -32.6% | MDA-MB-231 breast -57.9% | SF-295 CNS -14.6% | SF-539 CNS -8.14% | UACC-257 melanoma -4.04%

COc1ccc(/C=C2\Oc3cc(OCCCCCN4CCCCC4)ccc3C2=O)cc1OC
active: K-562 leukemia -54.6%
inactive: DU-145 prostate 89.6% | MALME-3M melanoma 83.7% | MDA-MB-231 breast 86.7% | RXF 393 renal 76.3% | SF-268 CNS 87.2% | SF-295 CNS 98.6% | SF-539 CNS 81.1% | UACC-257 melanoma 87.4% | M14 melanoma 89.1%

N#CC(C#N)=Cc1cc2ccccc2nc1Oc1ccc(C(F)(F)F)cc1
inactive: DU-145 prostate 99.1% | K-562 leukemia 64.5% | MALME-3M melanoma 98.8% | MDA-MB-231 breast 84.5% | RXF 393 renal 92.3% | SF-268 CNS 84.4% | SF-295 CNS 92.2% | SF-539 CNS 96.9% | UACC-257 melanoma 106% | M14 melanoma 92.8%

N#Cc1c(NC(=O)NCc2ccccc2)sc2c1CCCC2
active: RXF 393 renal 0.0173% | SF-539 CNS -1.85%
inactive: DU-145 prostate 10.1% | K-562 leukemia 14% | MALME-3M melanoma 47.5% | MDA-MB-231 breast 18.8% | SF-268 CNS 46.9% | SF-295 CNS 21% | UACC-257 melanoma 68% | M14 melanoma 10.6%

C=CCN1C(=O)/C(=C/C(=O)OC)S/C1=N\NC(=O)c1cc2ccc1/C=C\c1ccc(cc1)/C=C\2
inactive: DU-145 prostate 106% | K-562 leukemia 51.9% | MALME-3M melanoma 92.4% | MDA-MB-231 breast 97.7% | RXF 393 renal 94.8% | SF-268 CNS 103% | SF-295 CNS 93.6% | SF-539 CNS 99.7% | UACC-257 melanoma 91.1% | M14 melanoma 78.9%

CC(=O)Nc1ccc(-c2ccc3c(c2)NC(=O)/C3=C\c2ccc[nH]2)cc1
inactive: DU-145 prostate 72% | K-562 leukemia 96.1% | MALME-3M melanoma 109% | MDA-MB-231 breast 80.7% | RXF 393 renal 104% | SF-268 CNS 92.1% | SF-295 CNS 87.2% | SF-539 CNS 81.4% | UACC-257 melanoma 119% | M14 melanoma 105%

COc1cc(-c2n/c(=C\c3c(O)[nH]c4ccc(Cl)cc34)cc3c2=Nc2ccccc2-3)ccc1F
inactive: K-562 leukemia 13.4% | SF-295 CNS 43.1% | SF-539 CNS 54.6% | UACC-257 melanoma 58.1% | M14 melanoma 14%
active: DU-145 prostate -36.4% | MALME-3M melanoma -66.4% | MDA-MB-231 breast -7.94% | RXF 393 renal -78.7% | SF-268 CNS -40.1%

COc1cc2c(=O)n(CCCN(C)C)c3c4cc5c(cc4ccc3c2cc1OC)OCO5
inactive: DU-145 prostate 63.5% | K-562 leukemia 56.3% | MALME-3M melanoma 67.8% | MDA-MB-231 breast 67% | RXF 393 renal 45.3% | SF-268 CNS 50.4% | SF-295 CNS 42.5% | SF-539 CNS 46.2% | UACC-257 melanoma 93.1% | M14 melanoma 66.6%

COc1cc2oc(-c3cccc(C(=O)Nc4ccccc4)c3)cc(=O)c2c(O)c1OC
inactive: DU-145 prostate 65.6% | K-562 leukemia 97.1% | MALME-3M melanoma 64.5% | MDA-MB-231 breast 76.3% | RXF 393 renal 56.5% | SF-268 CNS 37% | SF-295 CNS 70% | SF-539 CNS 19.4% | UACC-257 melanoma 84.3% | M14 melanoma 83.7%

Cc1cc2nc3c4cccc(O)c4n(CCN(C)C)c3nc2cc1C
active: K-562 leukemia 6.28%
inactive: DU-145 prostate 29.8% | MALME-3M melanoma 32.9% | MDA-MB-231 breast 28.1% | RXF 393 renal 35.1% | SF-268 CNS 51.1% | SF-295 CNS 32.1% | SF-539 CNS 25.7% | UACC-257 melanoma 63.5% | M14 melanoma 44.2%

CCOC(=O)[C@@H]1CCCN(S(=O)(=O)c2ccc(S(=O)(=O)N(CC)CC)c(F)c2)C1
inactive: DU-145 prostate 99% | K-562 leukemia 37.4% | MALME-3M melanoma 79.9% | MDA-MB-231 breast 92.9% | RXF 393 renal 76.4% | SF-268 CNS 85.9% | SF-295 CNS 49.6% | SF-539 CNS 88.8% | UACC-257 melanoma 60.6% | M14 melanoma 76.2%

CC1=CCC(OC(=O)C(C)(O)CCC(O)(C(=O)OC2(C)C=CC(O)(C(C)C)CC2)C(C)C)(C(C)C)CC1 (stereo not given)
inactive: DU-145 prostate 113% | K-562 leukemia 105% | MALME-3M melanoma 97.2% | MDA-MB-231 breast 100% | RXF 393 renal 98.5% | SF-268 CNS 101% | SF-295 CNS 101% | SF-539 CNS 103% | UACC-257 melanoma 106% | M14 melanoma 102%

O=C(c1ccccc1)N1N=C(c2ccc(-n3ccc(C(F)(F)F)n3)c(F)c2)CC1c1ccc[nH]1 (stereo not given)
inactive: DU-145 prostate 111% | K-562 leukemia 96.5% | MALME-3M melanoma 101% | MDA-MB-231 breast 99.5% | RXF 393 renal 112% | SF-268 CNS 104% | SF-295 CNS 105% | SF-539 CNS 109% | UACC-257 melanoma 95.6% | M14 melanoma 107%

ClC1=C(Br)C(Br)(Br)C(=C(Br)Br)C1(Br)Br
inactive: DU-145 prostate 104% | K-562 leukemia 70.1% | MALME-3M melanoma 94.1% | MDA-MB-231 breast 79.2% | RXF 393 renal 94.3% | SF-268 CNS 108% | SF-295 CNS 115% | SF-539 CNS 100% | UACC-257 melanoma 87.6% | M14 melanoma 81.6%

Oc1c(Cl)cc(Cl)c(Cl)c1CNCCNCc1c(O)c(Cl)cc(Cl)c1Cl
active: SF-539 CNS -9.34% | UACC-257 melanoma 4.63%
inactive: DU-145 prostate 45.9% | K-562 leukemia 10.3% | MALME-3M melanoma 13.4% | MDA-MB-231 breast 35.5% | RXF 393 renal 28.2% | SF-268 CNS 25% | SF-295 CNS 18.3% | M14 melanoma 20.3%

Cc1cnc(C(=O)Nc2nc3ccc(S(=O)(=O)Nc4ccc(C5(C(F)(F)F)CC5)cc4)cc3[nH]2)cn1
active: DU-145 prostate 1.12% | RXF 393 renal -17.4% | SF-539 CNS -1.85% | M14 melanoma 6.68%
inactive: K-562 leukemia 10% | MALME-3M melanoma 32.2% | MDA-MB-231 breast 47.2% | SF-268 CNS 47% | SF-295 CNS 20.6% | UACC-257 melanoma 57.7%

COc1ccc(C(=O)c2cc(C)c(OC)c(C)c2)c(OC)c1OC(=O)C(Cl)Cl
active: DU-145 prostate 4.39% | K-562 leukemia 8.43% | SF-539 CNS -16% | M14 melanoma -9.89%
inactive: MALME-3M melanoma 58.9% | MDA-MB-231 breast 18.8% | RXF 393 renal 38.7% | SF-268 CNS 25% | SF-295 CNS 14.5% | UACC-257 melanoma 48.1%

COC(=O)C(OC(C)=O)C(OC(C)=O)c1ccc(OC)c(OC)c1 (stereo not given)
inactive: DU-145 prostate 102% | K-562 leukemia 83.2% | MALME-3M melanoma 104% | MDA-MB-231 breast 92.7% | RXF 393 renal 125% | SF-268 CNS 99.6% | SF-295 CNS 101% | SF-539 CNS 105% | UACC-257 melanoma 82.5% | M14 melanoma 93.9%

O=C1Nc2cc(-c3ccc(NC(=O)C4CC4)cc3)ccc2/C1=C/c1ccc[nH]1
inactive: DU-145 prostate 105% | K-562 leukemia 98.4% | MALME-3M melanoma 98.5% | MDA-MB-231 breast 99.5% | RXF 393 renal 108% | SF-268 CNS 104% | SF-295 CNS 101% | SF-539 CNS 90.7% | UACC-257 melanoma 116% | M14 melanoma 99.3%

CCCCCN1C=C/C(=C\C(=O)N2CCCc3ccccc32)c2ccccc21
inactive: DU-145 prostate 94.1% | K-562 leukemia 54.1% | MALME-3M melanoma 86% | MDA-MB-231 breast 97% | RXF 393 renal 99.5% | SF-268 CNS 87.2% | SF-295 CNS 85.7% | SF-539 CNS 97.2% | UACC-257 melanoma 89.8% | M14 melanoma 100%

COc1ccc(C(=O)/C=C/c2cc3ccccc3n3nnnc23)cc1
inactive: DU-145 prostate 115% | K-562 leukemia 91.8% | MALME-3M melanoma 108% | MDA-MB-231 breast 106% | RXF 393 renal 106% | SF-268 CNS 108% | SF-295 CNS 102% | SF-539 CNS 107% | UACC-257 melanoma 114% | M14 melanoma 110%

COc1ccc(C/C(C)=C(/c2ccc(OCCCN(C)C)cc2)c2ccc(OC(C)=O)cc2)cc1
inactive: DU-145 prostate 89.2% | MALME-3M melanoma 79% | MDA-MB-231 breast 66.8% | RXF 393 renal 65.6% | SF-268 CNS 71% | SF-295 CNS 27.1% | SF-539 CNS 72.6% | UACC-257 melanoma 73.6% | M14 melanoma 50.6%
active: K-562 leukemia 3.38%

COc1cc(NC(C)CCCNC(=O)CCC(=O)NCCCNCCCCCCCCNCCCNC(=O)CCC(=O)NCCCC(C)Nc2cc(OC)cc3cccnc23)c2ncccc2c1 (stereo not given)
inactive: DU-145 prostate 66.7% | K-562 leukemia 45.1% | MALME-3M melanoma 40.2% | MDA-MB-231 breast 44% | RXF 393 renal 67.9% | SF-268 CNS 52.2% | SF-295 CNS 85.5% | SF-539 CNS 69% | UACC-257 melanoma 36.3% | M14 melanoma 84.4%

O=C(NCCc1ccccc1)Nc1ccc2cc3ccc(NC(=O)NCCc4ccccc4)cc3nc2c1
active: K-562 leukemia 1.41% | MALME-3M melanoma -13.8% | MDA-MB-231 breast -17.5% | RXF 393 renal -21.5% | SF-268 CNS -54.2% | SF-295 CNS 0.203% | SF-539 CNS -61.7%
inactive: DU-145 prostate 29.2% | UACC-257 melanoma 85.6% | M14 melanoma 33.8%
